Assay outcomes (PubChem BioAssay)
aSyn yeast inh: inhibitors of alpha-synuclein toxicity in yeast; Potency, µM (doses to about 46.1 µM), without a hit: at the highest dose growth rescue (activation), most hits filed as activators; 370,000 compounds, 0.14% hits; Yeast expressing alpha-synuclein, growth rescue, BacTiter-Glo, 24 h; note: % of control where 0% means no effect; nearly all actives have a fitted effect of over 65% in size
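Galactose-induced alpha-syn yeast (OD600=0.02, raffinose-pregrown) + pinned cpd, 24 hr, 30 deg C; growth by BacTiter-Glo luminescence. Growth restoration scores as activation.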
TDP-43 yeast inh: rescues yeast growth from TDP-43 toxicity | TDP-43 expressing yeast growth rescue, BacTiter-Glo, 24 h | Potency, µM (series often up to 46.1 µM), inactives show at the top dose growth rescue (activation), hits mostly activators | 410,000 compounds, 1.8% hits | AID 652104; note: % of control where 0% means no effect; nearly all actives have a fitted effect of over 50% in size
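Readout is BacTiter-Glo luminescence of cell growth, so inhibitors register as activators. TDP-43-expressing yeast at OD600=0.02 in galactose medium, after raffinose pregrowth to mid-log, were incubated with compound for 24 hr at 30 deg C.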
A-T KAP1 phos: candidate therapy for ataxia-telangiectasia; AID 485349; F2112 A-T fibroblasts, KAP-1 phosphorylation AlphaLISA; neocarzinostatin DNA damage 30 min before lysis; 320,000 compounds, 0.19% hits; Potency, µM (series often up to 57.5 µM), inactives show at the top dose activation, actives largely listed as activators; note: % of control where 0% means no effect; nearly all actives have a fitted effect of over 45% in size
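ATM-like activity read as KAP-1 phosphorylation via AlphaLISA donor/acceptor antibody pairs after lysis and 6 hr at 25C. Cells were ATM-null patient fibroblasts (F2112, hTERT), dosed 60 min, then exposed to the DSB inducer NCS for 30 min.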
Abeta rescue: compounds reversing amyloid beta toxicity in yeast; 410,000 compounds, 0.063% hits; AID 1347071; yeast expressing A-beta42, growth rescue, OD600, 48 h; response scale: 0% DMSO, 100% iron-clioquinol control; Potency, µM (series often up to 46.1 µM), hits mostly activators; note: nearly all actives have a fitted effect of over 55% in size
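Growth rescue measured by 600 nm absorbance after 48 h yeast culture at 30 C with compound. Values normalized between DMSO and an equimolar ferric chloride plus clioquinol control.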
Mito fusion act: mitochondrial division inhibition or fusion activation | S. cerevisiae fusion-defective mutant growth rescue, CellTiterGlo 48 h | Potency, µM (doses to about 46.1 µM), for inactives: top-dose growth rescue (activation), actives largely listed as activators | 320,000 compounds, 0.23% hits | AID 485298; note: % of control where 0% means no effect; nearly all actives have a fitted effect of over 45% in size
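S. cerevisiae fusion-defective temperature-sensitive mutants (e.g. fzo1-1, mgm1-5) grown 48 h at 37C in YPEG (ethanol/glycerol non-fermentable) medium with 23 nl compound per well; growth rescue read as CellTiterGlo luminescence.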
Glioma ERSR ind: inducers of ER stress response in human glioma cells | Potency, µM, inactives show at the top dose activation, usual class: activators | U87-MG GRP78 promoter luciferase reporter, 16 h | AID 602332 | 420,000 compounds, 0.02% hits; note: series mostly up to about 76 µM; % of control where 0% means no effect; nearly all actives have a fitted effect of over 35% in size
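ERSR induction read as luciferase luminescence (Bright-Glo, 10 min at room temperature) in stably transfected human U87-MG glioma cells exposed to compounds for 16 h, using GRP78 as sensor.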
Numbers without * were called inactive; i = inactive; ? = inconclusive; nt = no result shown; ! = a repeat was not active; [ ] = dose if it differs, or a comment. Most compounds without a hit are left out; they make up all but 2.1% or so of the library. Calls come from the whole dose curve; as a rule, active = well fitted curve in the direction sought with a large enough effect; inconclusive = small, poorly fitted or top-dose-only effect, or another doubt; inactive = no such curve, though single readings can be large; an effect the other way counts as inactive or inconclusive. Potency is the fitted concentration of half-maximal effect.

SMILES	aSyn yeast inh	TDP-43 yeast inh	A-T KAP1 phos	Abeta rescue	Mito fusion act	Glioma ERSR ind
Cc1ccc(NC(=O)COC(=O)C2CCN(c3ccc(C(F)(F)F)cn3)CC2)cc1	2.2%	25.1µM*	-5.2%	?	3.8%	-2.9%
Cc1cc(OCC(=O)N(C)Cc2ccccc2)ccc1Cl	3.9%	11.2µM*	6.2%	i	4.6%	-3.5%
COc1ccc(CN2C[C@H](Sc3nc4ccccc4[nH]3)C[C@H]2C(=O)N2CCCN(C)CC2)cc1C	nt	nt	nt	nt	nt	-3.4%
O=c1ccc(C(F)(F)F)cn1Cc1cc(=O)n2ccsc2n1	-9.1%	1.3%	1.3%	i	-20.0%	-3.0%
O=C(N/N=C/c1cccnc1)c1cc(-c2ccccc2)nc2ccccc12	1.4%	-5.6%	-3.5%	i	-8.5%	-2.5%
CC(Cc1cccs1)NC(=O)Nc1ccc(Cl)cc1 (configuration not stated)	-13.0%	22.4µM*	1.3%	i	7.6%	2.5%
C/C(=N\O)c1cc(Cl)cc(Cl)c1O	?	14.1µM*	0.5%	i	2.0%	-1.5%
COc1ccc(NC(=O)CSc2c3c(nc4ccc(Cl)cc24)CCCC3)cc1Cl	nt	11.2µM*	nt	i	nt	-1.8%
COc1cccc(NC(=O)C2CCCN(c3ncnc4onc(-c5ccc(F)cc5)c34)C2)c1 (configuration not stated)	nt	23.5%	nt	i	nt	0.2%
Cc1nn(C(=O)CNS(=O)(=O)c2ccccc2)c(C)c1Sc1ccc(Cl)cc1	-11.0%	15.8µM*	3.8%	i	6.8%	1.3%
Cc1cc(=O)[nH]c(N2CCCNCC2)n1	-4.0%	-0.4%	-0.9%	i	1.8%	-6.8%
Cc1cccc(Nc2nnc(SCC3CCCCO3)s2)c1C (configuration not stated)	16.2%	-22.7%	4.8%	i	0.7%	0.3%
Cc1nn(C)cc1CN1CCOc2ccc(C(C)(O)COc3ccccc3)cc2C1 (configuration not stated)	nt	nt	nt	nt	nt	-4.6%
FC(F)(F)c1cc(-c2ccco2)nc(NCc2cccs2)n1	-10.9%	20µM*	?	i	-1.4%	-6.0%
CNc1nc(-c2c[nH]c3ccccc23)cs1	-1.4%	-21.2%	24.2%	i	-7.6%	-5.0%
COc1cc2ncc(S(=O)(=O)c3ccccc3)c(N3CCC4(CC3)OCCO4)c2cc1OC	0.3%	?	-5.2%	i	2.4%	0.5%
Cc1ccc(C(=O)N2CCC3(CC2)Oc2ccc(F)cc2C(=O)C32CC(c3cccnc3)=NO2)s1 (configuration not stated)	20.9%	-15.5%	39.8µM*	i	1.4%	-5.5%
COc1cc(-c2coc3c(C(=O)NC4CCCCC4)cccc23)ccc1O	-15.3%	35.5µM*	nt	i	nt	-0.3%
CSc1ccccc1NC(=S)NC1CCCC1	1.6%	27.4%	12.8%	?	-12.3%	9.8%
COc1ccc(C(O)c2nc(-c3ccc(F)c(Cl)c3)cs2)cc1 (configuration not stated)	12.6µM*	11.2µM*	nt	?	nt	1.7%
O=C(COC(=O)c1ccc(O)cc1)Nc1ccccc1[N+](=O)[O-]	-5.8%	0.0%	-0.5%	i	7.9%	2.0%
COc1ccc(NC(=O)CN(C)C(=O)c2cc3c(s2)CCC3)cc1	1.3%	8.2%	1.9%	i	-1.5%	-4.3%
Cc1ccccc1OCc1nnc(SCc2cc(=O)c3ccc(C)c(C)c3[nH]2)n1C	nt	13.0%	nt	i	nt	-2.2%
CCOC(=O)C1=CCN(S(=O)(=O)c2ccccc2)C1c1ccc(Cl)cc1 (configuration not stated)	28.5%	35.5µM*	nt	i	nt	9.2%
CSc1ccccc1NC(=O)CCS(=O)(=O)c1nc(-c2ccc3c(c2)OCO3)cc(C(F)(F)F)n1	-3.5%	11.2µM*	nt	i	nt	?
SMILES	aSyn yeast inh	TDP-43 yeast inh	A-T KAP1 phos	Abeta rescue	Mito fusion act	Glioma ERSR ind
COc1ccc(C2CC(c3ccc(Br)cc3)=NN2C(=O)c2cccnc2)cc1 (configuration not stated)	?	?	-2.3%	i	17.8µM*	-4.0%
COC(=O)c1ccc(-c2cccc3c2OC(CNC(=O)/C=C/c2ccc(OC)c(OC)c2)C3)nc1 (configuration not stated)	nt	nt	nt	nt	nt	-0.2%
O=C(CCc1ccccc1)NNC(=S)NC(=O)c1ccc(Cl)cc1	12.6µM*	14.1µM*	0.8%	?	4.5%	4.5%
COCCN(C)C(=O)c1cnn(-c2nccc(-c3cc(C)sc3C)n2)c1C	nt	nt	nt	nt	nt	2.7%
CCOC(=O)C1=C(C)N(c2ccc(OC)cc2)C(=O)/C1=C\c1ccc(O)c(OCC)c1	6.8%	12.2%	12.6µM*	i	0.5%	-0.6%
COc1ccc2ccccc2c1CN1CCC2(CCC(CNC(=O)c3ccccc3)O2)CC1 (configuration not stated)	nt	nt	nt	nt	nt	1.4%
N#CC(C(=O)c1ccccc1Cl)=C1SCCCS1	10.5%	35.5µM*	-1.1%	i	2.0%	3.1%
CCC(=O)NNC(=S)NC(=O)c1ccc(C)cc1	?	20µM*	3.4%[11.5 µM]	?	-2.4%	-2.9%
CC[C@H](NC(=O)c1c(C)c(-c2ccccc2)nc2ccccc12)c1ccccc1	-5.0%	0.0%	-56.8%	i	20.6µM*!	0.4%
CC(=O)c1ccc(-c2cc(F)cc3c2OC(CNC(=O)Cc2cn4ccsc4n2)C3)s1 (configuration not stated)	nt	nt	nt	nt	nt	-3.6%
O=C(Nc1ccccc1)OCC1CCCO1 (configuration not stated)	2.2%	2.5%	nt	i	nt	5.2%
COc1cc(=O)n2c(c1C(=O)NC(C)c1ccco1)CCN(Cc1cc3ccccc3o1)CC2 (configuration not stated)	nt	nt	nt	nt	nt	-5.9%
O=C(Cn1cc(SCc2ccc(C(F)(F)F)cc2)c2ccccc21)N1CCCC1	nt	35.5µM*	nt	i	nt	9.9%
CCOc1ccc(NC(=O)Cn2cc(S(=O)(=O)N3CCN(c4ccccc4F)CC3)c3ccccc3c2=O)cc1	nt	16.9%	nt	i	nt	-2.2%
COc1ccccc1C(=O)OCc1cc(=O)n2ccsc2n1	12.1%	15.8µM*	10.4%	i	nt	2.5%
CCCCc1ccc(NC(=O)CC(C)=O)cc1	9.4%	6.4%	2.5%	i	7.4%	6.3%
CC(C)(C)NC[C@H](O)CSc1nc(-c2ccc(C(N)=O)s2)cs1	nt	nt	nt	nt	nt	-4.4%
CSc1ccccc1-c1nc(-c2ccncc2)no1	14.2%	14.1µM*	-3.5%	i	-12.4%	-4.5%
CC(=O)c1ccc(NC(=O)CSc2nccn2C2CCCC2)cc1	nt	0.0%	nt	i	nt	2.4%
